Experimental data reported in paper PMC5700166.

biological target: T1, GST-Ap-NF-kB RHD (Exaiptasia pallida (Aiptasia), UniProt A0A913YAJ5 2-422); assay: protein-binding microarray (PBM); PBM: ~300 nM protein, 6 mM HEPES pH 7.8, 80 mM KCl, 0.5 mM EDTA, 0.5 mM EGTA, 6% glycerol, 35 ng/ul poly-dIdC, 1% milk, 1 h, room temperature; Ap Aiptasia and Nv Nematostella (sea anemones) / Co Capsaspora / Aq Amphimedon (sponge) / Dm Drosophila / Hu human; RHD is the Rel homology domain; high values mean tight binding; settings: dsDNA, one strand shown
T1 sequence: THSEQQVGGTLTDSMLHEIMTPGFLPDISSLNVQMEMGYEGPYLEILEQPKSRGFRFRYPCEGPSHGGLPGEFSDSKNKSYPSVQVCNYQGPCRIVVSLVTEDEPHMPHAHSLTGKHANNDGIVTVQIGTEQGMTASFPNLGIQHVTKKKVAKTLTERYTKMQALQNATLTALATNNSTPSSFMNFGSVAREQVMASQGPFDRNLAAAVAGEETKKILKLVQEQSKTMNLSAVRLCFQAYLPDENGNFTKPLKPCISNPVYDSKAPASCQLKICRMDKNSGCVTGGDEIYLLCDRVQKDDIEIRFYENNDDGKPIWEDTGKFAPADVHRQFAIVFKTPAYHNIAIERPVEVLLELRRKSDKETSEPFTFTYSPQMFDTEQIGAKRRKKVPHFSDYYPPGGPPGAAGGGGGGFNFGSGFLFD

Sequence	binding signal [z-score]
CCGATTAACATCAGGCCGTCCCCTGATGTTAATCGGGTCTTGATTCGCTTGACGCTGCTG	4.92
CCGATTAACATCAAGGGAGTACCTGATGTTAATCGGGTCTTGATTCGCTTGACGCTGCTG	4.45
CCGATTAACATCAAAAATCCCGATGATGTTAATCGGGTCTTGATTCGCTTGACGCTGCTG	3.79
CCGATTAACATCAGGGAATGACCTGATGTTAATCGGGTCTTGATTCGCTTGACGCTGCTG	2.15
CCGATTAACATCAGGGGAGGTACTGATGTTAATCGGGTCTTGATTCGCTTGACGCTGCTG	4.21
CCGATTAACATCAAATAAATCCCTGATGTTAATCGGGTCTTGATTCGCTTGACGCTGCTG	3.07
CCGATTAACATCAAAATAATCCCTGATGTTAATCGGGTCTTGATTCGCTTGACGCTGCTG	6.46
CCGATTAACATCAGGGAAACCCATGATGTTAATCGGGTCTTGATTCGCTTGACGCTGCTG	3.64
CCGATTAACATCAGAATTCCCACTGATGTTAATCGGGTCTTGATTCGCTTGACGCTGCTG	2.58
CCGATTAACATCAGGATCTTCCCTGATGTTAATCGGGTCTTGATTCGCTTGACGCTGCTG	3.64
CCGATTAACATCAGGGGAGCCCCTGATGTTAATCGGGTCTTGATTCGCTTGACGCTGCTG	8.45
CCGATTAACATCACGTAAACCCCTGATGTTAATCGGGTCTTGATTCGCTTGACGCTGCTG	3.55
CCGATTAACATCAGGATTGCCCCTGATGTTAATCGGGTCTTGATTCGCTTGACGCTGCTG	2.91
CCGATTAACATCAGATTCTCCCCTGATGTTAATCGGGTCTTGATTCGCTTGACGCTGCTG	5.2
